Among the data in PubChem BioAssay AID687020 (Broad Institute, 2013) are outcome values, retold here.

In all, about 1,400 compounds went through this assay and about 100 (7.1%) were called active. No rule for the calls is given here. A selection follows. Measured potencies and affinities stand elsewhere.

This test is described as follows: Vero cell toxicity, dose response, cytotoxicity control, plate reader, cherry-pick samples (AID 687020).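 Also: compounds incubated with cells for three days before luminescence read.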 As to conditions: Vero cells toxicity; series mostly up to 19.5 µM.
With `O=C(CN1CCN(Cc2ccccc2)CC1)NNC(=O)c1ccccc1`, the call was inactive. For `CCCNC(=O)C(Cc1ccc(I)cc1)NC(=O)c1ccc(C#N)cc1` (stereo not given) the value was “inactive”; for `Cc1ccnc(NC(=O)C(Cc2ccccc2)NC(=O)c2ccccc2)c1` (stereo not given), “inactive”; for `Cc1cn([C@H]2C[C@H](O)[C@@H](CNCc3ccc4ncccc4c3)O2)c(=O)[nH]c1=O`, “inactive”. On to `CCOc1ccc(N(CC(=O)Nc2cccc(C)c2)S(C)(=O)=O)cc1`, for which the call was inactive. For `CCN(CC)S(=O)(=O)c1ccc(NC(=O)COC(=O)CNC(=O)C2CCCCC2)cc1` the value was “inactive”; for `Cc1c(C)c2c(OCC(=O)N3CCC(O)CC3)cc3c(c2oc1=O)CCC(C)(C)O3`, “inactive”; for `CCCc1cc(=O)oc2c(C)c(OCC(=O)N3C[C@H]4C[C@@H](C3)c3cccc(=O)n3C4)ccc12`, “inactive”. With `C[C@@H]1CN([C@H](C)CO)C(=O)c2cc(NC(=O)Nc3ccc(C(F)(F)F)cc3)ccc2O[C@@H]1CN(C)Cc1ccccc1` the entry was “inactive”; with `COc1ccccc1N1CCN(C(=O)c2cc(S(=O)(=O)N3CCCCC3)ccc2C)CC1`, “inactive”; with `O=C(Nc1ccn(CC(=O)N2CCN(c3ccccn3)CC2)c(=O)n1)OCc1ccccc1`, “inactive”. On to `CC(C)(C)OC(=O)C(Cc1ccc(OC(C)(C)C)cc1)NC(=O)CNC(=O)OCc1ccccc1` (stereo not given), for which the result was inactive. Take `Cc1cccc(NC(=O)c2cccc(S(=O)(=O)N(C)C3CCCCC3)c2)n1`: the compound was classed as inactive. For `CCCC/C=C/c1cccc2nncn12` the value was “inactive”; for `COc1cccc(-c2nc3nc(C)cc(C)n3c2NC2CCCC2)c1`, “inactive”; for `CCC(=O)Nc1cc(C(=O)OCc2ccc(C(=O)Oc3ccccc3)cc2)ccc1C`, “inactive”. `O=C([C@@H]1[C@@H](CO)[C@@H]2Cn3c(cccc3=O)[C@H]1N2C(=O)CC1CC1)N1CCCCC1`: the compound was classed as inactive. Regarding `CCCCNC(=O)c1onc(CS(=O)(=O)c2ccccn2)c1C(=O)NCCCC`, the outcome was inactive.

In the case of `COc1ccc([C@H]2/C=C\CN(C(=O)c3ccc(C)cc3)[C@@H](C)C(=O)N2Cc2ccc(F)cc2)cc1`, the compound was classed as inactive. With `O=C(N[C@H](Cc1ccccc1)C(=O)NC1CCCCC1)[C@H]1O[C@@H](n2ccc(=O)[nH]c2=O)[C@H](O)[C@@H]1O` the entry was “inactive”; with `COC(=O)c1ccc2nc(-c3ccc(C#N)cc3)c(Cc3cccc(F)c3)n2c1`, “inactive”. Take `COC(=O)c1ccc2nc(C3CCCCC3)c(Cc3ccccc3OC)n2c1`: the outcome was inactive.

Consider `CCN1CCN(CCc2nc3cc(NC(=O)COc4ccc(Cl)cc4)ccc3n2C)CC1`, for which the outcome was inactive. As for `CCN1C(=NCCc2c[nH]c3ccccc23)N[C@@H](c2ccccc2)[C@H](C(=O)OC)[C@H]1C`, the compound was classed as inactive. With `NCc1csc(NC(=O)Nc2cccc(Cl)c2)n1` the entry was “inactive”; with `COC(=O)[C@]12CCCCC=C1N(Cc1cccc3ccccc13)C(=O)[C@H](CC(=O)NCCC(C)C)C2`, “inactive”; with `COC(=O)[C@]12CCCCC=C1N(Cc1cccc3ccccc13)C(=O)[C@H](CC(=O)N1CCOCC1)C2`, “inactive”. With `COc1ccc(S(=O)(=O)Nc2ccc3c(c2)C(=O)N([C@@H](C)CO)C[C@H](C)[C@H](CN(C)C(=O)Nc2ccc(C(F)(F)F)cc2)OCCCC[C@H](C)O3)cc1`, the result was inactive. As for `CC(NC(=O)CN1CCCC1)c1ccccc1` (stereo not given), the outcome was inactive.

For `Cc1cc(C)c2[nH]c(C(=O)Nc3ccc4c(c3)OCO4)cc2c1`, the compound was classed as inactive.

On to `Cc1cccc(OCCn2c(=O)n(C)c3ccccc32)c1`, for which the compound was called inactive. For `Cc1oc2cc3oc(=O)c(CCC(=O)NCCCn4ccnc4)c(C)c3cc2c1C`, the compound was classed as inactive.

Regarding `Cc1c(C)c2cc(Cl)c(OCC(=O)NCCCN3CCCC3=O)cc2oc1=O`, the result was inactive. For `COc1ccc(CN(CCC(c2ccccc2)C2CCOC(C)(C)C2)C(C)=O)cc1` (stereo not given) the value was “inactive”. Take `Cc1cccc(C(=O)NC2CCN(CC(=O)Nc3cccc(Cl)c3)CC2)c1`: the result was inactive.

Regarding `Cc1ccc(C2(C)NC(=O)N(CC(=O)Nc3ccccc3C(=O)NC3CCCC3)C2=O)cc1` (stereo not given), the result was inactive. On to `O=S1(=O)CCOCCCN1Cc1ccccc1Br`, for which the compound was called inactive. For `CN1C(=O)c2cc(NC(=O)Cc3cccs3)ccc2OC[C@@H]2O[C@H](CC(=O)NCC3CCCCC3)CC[C@H]21` the value was “inactive”. With `CC(=O)N1CC2(C1)[C@H](c1ccc(-c3ccc(C#N)cc3)cc1)[C@@H](CO)N2C(=O)C1CC1` the entry was “inactive”. For `CCCCN1C(Nc2ccccc2)=NC[C@@H]1Cc1ccccc1` the value was “inactive”. As for `O=C(Nc1ccccc1)c1ccccc1CSc1ccccc1`, the outcome was inactive. With `O=C(Cc1cccc(C(F)(F)F)c1)Nc1ccc(S(=O)(=O)N2CCCC2)cc1` the entry was “inactive”; with `O=S(=O)(c1cccc(C(F)(F)F)c1)N1CCN(CC(O)COCc2ccccc2)CC1` (stereo not given), “inactive”. For `CC1(C#N)c2ccccc2C(Br)=CN1C(=O)c1ccccc1` (stereo not given) the value was “inactive”. With `COc1ccc(NC(=O)C2CCC(CNS(=O)(=O)c3cccs3)CC2)cc1OC` (stereo not given) the entry was “inactive”; with `O=C1Nc2ccccc2SC1c1ccccc1` (stereo not given), “inactive”. On to `COc1ccc(-c2nc3ccc(C)cn3c2Cc2cccc(F)c2)cc1OC`, for which the compound was classed as inactive. In the case of `CC(=O)Nc1cccc(C(=O)OCC(=O)Nc2ccc(Cl)cn2)c1`, the call was inactive. Consider `CC(=O)Nc1cccc(/C(C)=N/NC(=O)c2cccc(S(=O)(=O)N3CCCC3)c2)c1`, for which the compound was classed as inactive. For the compound `O=C(C1CCOCC1)N1[C@H](CO)[C@@H](c2ccccc2)C12CN(Cc1cccnc1)C2`, the outcome was inactive.

On to `COC(=O)Cc1ccc(OC2(C)CCN(Cc3csc4ccccc34)C2)cc1` (stereo not given), for which the compound was called inactive. For `COc1ccc(Cc2nnc(NC(=O)c3ccccc3Cl)s2)cc1OC` the value was “inactive”; for `COC(=O)CCc1cccc(CCC(=O)OC)c1`, “inactive”.

As for `C[C@@H](NC(=O)C[C@@H]1CC[C@H]2[C@@H](COC[C@H](O)CN2C(=O)Nc2ccccc2)O1)c1ccccc1`, the outcome was inactive. For `Cc1ccc(S(=O)(=O)NC(=O)C2(C)CCN2C(=O)c2ccc(C(F)(F)F)nc2C)cc1` (stereo not given) the value was “inactive”; for `Cc1ccc(-c2csc(NC(=O)c3ccc(S(=O)(=O)N4CCc5ccccc54)cc3)n2)cc1`, “inactive”.

`O=S(=O)(c1cnc(Cl)c(Cl)c1)N1CCc2ccccc21`: the call was inactive. In the case of `COCCNC(=O)C[C@@H]1C[C@H]2c3cc(NC(=O)Nc4ccc(OC)cc4)ccc3O[C@H]2[C@@H](CO)O1`, the compound was called inactive.

With `COc1ccc(CC(=O)OCC(=O)NCCNC(=O)COC(=O)Cc2ccc(OC)cc2)cc1`, the outcome was inactive. For `C[C@H](CCC(=O)O)[C@H]1CC[C@H]2[C@@H]3CC[C@@H]4C[C@H](O)CC[C@]4(C)[C@H]3C[C@H](O)[C@]12C` the value was “inactive”; for `CC(Oc1ccc(Cl)cc1Cl)C(=O)NCCCN1CCOCC1` (stereo not given), “inactive”.

On to `Cc1oc2c(C)c3oc(=O)c(CCC(=O)NCCN4CCOCC4)c(C)c3cc2c1C`, for which the outcome was inactive. `O=C(NC1CCCCC1)N[C@H]1C=C[C@@H](CC(=O)N2CCOCC2)O[C@@H]1CO`: the compound was called inactive. With `CN(CC(=O)Nc1ccccc1C(=O)NC1CC1)Cc1ccccc1F` the entry was “inactive”; with `CCCCCC(=O)NC1CCCCN(C)C1=O` (stereo not given), “inactive”; with `CC(=O)NCCNc1nc(NCc2cccs2)nc2ccsc12`, “inactive”. Take `COc1ccc(N2CCN(Cc3nc4c(c(=O)[nH]c(=O)n4C)n3Cc3cccc(Cl)c3)CC2)cc1`: the result was inactive. With `NC(c1csc(NC(=O)Nc2cccc(Cl)c2)n1)C1CCCCC1` (stereo not given) the entry was “inactive”; with `Cc1ccc(Cn2cc(CN3CC(N(C)C)CS3(=O)=O)nn2)cc1` (stereo not given), “inactive”; with `CC(C)(C)OC(=O)NC(CC(=O)OCc1ccccc1)C(=O)O` (stereo not given), “inactive”. With `O=C(O)C(Cc1ccc(Cl)cc1)NS(=O)(=O)c1ccc(Cl)cc1` (stereo not given) the entry was “inactive”.

Turning to `O=S(=O)(c1ccc(=S)[nH]c1)N1CCN(Cc2ccccc2)CC1`, the result was inactive. With `O=C(O)C1C2C=CC(C2)C1C(=O)NCc1ccccc1` (stereo not given) the entry was “inactive”; with `O=C(Nc1cc(F)cc(F)c1)c1sc(Cl)nc1-c1ccccc1`, “inactive”; with `CCS(=O)(=O)N1CCC2(CC1)OCCN2S(=O)(=O)c1ccccc1`, “inactive”. Take `NC(=O)C1CCN(C(=O)C2(NC(=O)Nc3cccc(F)c3)CCCCC2)CC1`: the compound was called inactive. Take `COc1ccc(CNC(=O)C[C@H]2C(=O)N(Cc3ccccc3)C[C@@H]2Cc2ccccc2)cc1`: the call was inactive. As for `CCCCN1C[C@H](Cc2ccccc2)[C@@H](CC(=O)NCc2ccc(OC)cc2)C1=O`, the compound was called inactive. Consider `CCCCn1nc(C(=O)Nc2ccc3c(c2)OCO3)c2ccccc2c1=O`, for which the outcome was inactive. With `CO[C@@H]1CN(C)C(=O)c2ccc(NS(=O)(=O)c3cccc(F)c3)cc2OC[C@@H](C)N(C(=O)Cc2cccnc2)C[C@H]1C` the entry was “inactive”; with `COc1ccc(-c2csc(C(C)(O)c3ccc(F)c(F)c3)n2)cc1OC` (stereo not given), “inactive”.

Regarding `COc1cc(NC(=O)c2nccn2C)cc(C(=O)Nc2cccc(C(F)(F)F)c2)c1`, the compound was called inactive. In the case of `COc1ccc(CCC(=O)Nc2cc(S(=O)(=O)N3CCOCC3)ccc2OC(C)C)cc1`, the compound was called inactive. For `COc1ccc(NC(=O)CN2CCc3ccccc3C2)cc1S(=O)(=O)N1CCOCC1` the value was “inactive”; for `CCCNC(=O)N1CC2(C1)CN(Cc1cccc(F)c1)[C@@H](CO)c1[nH]c3cc(OC)ccc3c12`, “inactive”; for `C[C@@H](NC(=O)[C@@H]1[C@@H](CO)[C@@H]2Cn3c(cccc3=O)[C@@H]2N1CC1CCCC1)c1ccccc1`, “inactive”. For `CC(Oc1ccc2ccc(=O)oc2c1)C(=O)NC(Cc1c[nH]c2ccc(O)cc12)C(=O)O` (stereo not given) the value was “inactive”; for `O=C(N[C@@H]1CC[C@H](CCNC(=O)C2CCCCC2)O[C@@H]1CO)c1ccccn1`, “inactive”. For `COc1ccc(CCN2CC(C(=O)NCCc3ncccc3C)CCC2=O)cc1` (stereo not given) the value was “inactive”. With `CCCc1cc(CNC(=O)C2CCC(=O)N(CCc3cccc(F)c3)C2)on1` (stereo not given), the outcome was inactive. Consider `Nc1ccc2oc(-c3ccccc3Cl)cc(=O)c2c1O`, for which the call was inactive. With `Cc1ccc(OCCCCNC(C)c2ccccc2)c(C)c1` (stereo not given) the entry was “inactive”; with `COc1ccc(Cl)cc1-c1cc(C(=O)N[C@H](C)c2ccccc2)[nH]n1`, “inactive”. For the compound `CC(C)c1ccccc1OCCCCN1CCCCC1`, the compound was called inactive. Turning to `Cc1cc(O)c(C(C)C)cc1NC(=O)c1ccccc1Cl`, the compound was called inactive.
